Screening data deposited in PubChem BioAssay by National Center for Advancing Translational Sciences (NCATS).
Only some compounds are listed: those with a hit (about 3.2% of all), similar ones and a draw of the others.
IL-2 act – qHTS of IL-2 Activators. IL-2 activation reporter assay, cell-based qHTS; stimulated with anti-CD3/CD4/CD28 beads; in transgenic mouse T cells. AID 652025, 2013. activation, % (series mostly up to about 46 µM). hit rate 0.065% among 360,000; in the data active means activation above about 50%; inconclusive means mostly about 30% to 49%; further: 0% is about no effect
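Quantitative HTS in unstimulated transgenic mouse T cells, with memory T cells as non-tolerant control and PMA/ionomycin as tolerance-bypass control. Compound pretreatment lasted 60 minutes before 18 h bead stimulation; EGFP/DsRed fluorescence read.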
p53 reactivator – qHTS assay for re-activators of p53 using a Luc reporter | H1299 p53-A138V BP100-luciferase reporter, luminescence, 24 h | Potency, µM (doses to about 92.2 µM), without a hit: at the top dose activity change, positive = activation, most hits filed as activators | hit rate 0.063% among 320,000 | AID 504706, 2011; further: potency means the concentration at half of the fitted maximal effect; % of control where 0% means no effect; nearly all actives have a fitted effect of over 45% in size
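H1299 (p53-null), stable ts p53-A138V + BP100-Luc; 1000 cells/well, Opti-MEM/10% FBS; cpd 4 pt, 1:5; 24 h, 37 deg C, 5% CO2; detection reagent 10 min RT; luminescence.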
Nrf2 inh – Nrf2 qHTS screen for inhibitors | A549 ARE-Fluc reporter, luciferase luminescence, 18-24 h | Potency, µM (highest dose often 46 µM), without a hit: at the highest dose activity change, negative = inhibition, usual class: inhibitors | hit rate 2.1% among 360,000 | AID 504444, 2011; further: potency means the concentration at half of the fitted maximal effect; on the % scale 0 is the no-effect control and ±100 the full control effect; nearly all actives have a fitted effect of over 60% in size
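Reporter: ARE-Fluc in A549. Exposure: 18-24 h, 37 °C, 5% CO2, 5% FBS OPTI-MEM. Readouts: fluorescent cytotoxicity (CellTiter-Fluor), then luminescent Nrf2 signal after BugLite.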
A549 viability – Nrf2 qHTS screen for inhibitors: counterscreen for cytotoxicity; A549 ARE-Fluc cells, CellTiter-Fluor viability, 18-24 h; AID 504648, 2011; hit rate 0.16% among 390,000; Potency, µM (titrated, usually from 46 µM), inactives show at the top dose activity change, negative = cytotoxicity, usual class: inhibitors; further: potency means the concentration at half of the fitted maximal effect; on the % scale 0 is the no-effect control and ±100 the full control effect
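A549 ARE_Fluc cells in 5% FBS OPTI-MEM were exposed to compounds in concentration-response for 18-24 h at 37 deg C. Viability was read by CellTiter-Fluor fluorescence (Ex 405/Em 525) after 30 min, before the luciferase read.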
Nrf2 activator – qHTS of Nrf2 Activators. AREc32 ARE-luciferase reporter (MCF7-derived line), luminescence, 24 h. Potency, µM (titrated, usually from 46.1 µM), without a hit: at the highest dose activation, hits mostly activators. hit rate 0.31% among 410,000. AID 624171, 2012; further: potency means the concentration at half of the fitted maximal effect; % of control where 0% means no effect; nearly all actives have a fitted effect of over 65% in size
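Quantitative high-throughput format: AREc32 reporter cells, 1000 per well, received compound by pin transfer and were incubated 24 hr at 37 deg C, 5% CO2, before Steady-Glo luminescence detection.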
BRCA1 expr up – qHTS Assay to Identify Small Molecule Activators of BRCA1 Expression; Potency, µM (doses to about 46.1 µM), without a hit: at the top dose activation, hits mostly activators; AID 624202, 2012; hit rate 1.1% among 380,000; MCF7-BRCA1-FFLuc reporter, luminescence, 48 h; response scale: scaled: vehicle 0%, 10 µM genistein 100%; further: potency means the concentration at half of the fitted maximal effect; nearly all actives have a fitted effect of over 80% in size
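Reporter cells (MCF7, BRCA1 promoter-firefly luciferase) received library compounds across a concentration series for 48 h. End-point luminescence was measured and concentration-effect curves derived after normalization.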
* = called active by the depositor; ? = inconclusive; · = no result given; [ ] = another dose, or the depositor's remark. Unless noted, the call rests on the fitted dose curve; in most records, active means well fitted curve in the direction sought with a large enough effect; inconclusive means small, poorly fitted or top-dose-only effect, or another doubt; inactive means no such curve, though single readings can be large; an effect the other way counts as inactive or inconclusive.

SMILES	IL-2 act	p53 reactivator	Nrf2 inh	A549 viability	Nrf2 activator	BRCA1 expr up
Cn1c(NCc2ccccc2O)nc2ccccc21	0.1	?	?	-1.4%	3.3%	?
CCCNC(=O)c1ccc(-n2c(-c3ccccc3)cc3c2CCCCC3)cc1	·	·	1.7%	4.2%	12.6µM*	·
CCOc1ccc(C(=O)CC(Sc2ccc(C)cc2)C(=O)O)cc1 (configuration not stated)	2.6	16.5%	-3.4%	0.0%	17.8µM*	-41.3%
COc1ccccc1C1CC(=O)Nc2cc3c(cc21)OCCO3 (configuration not stated)	-0.8	15.5%	?	-19.6%	-0.3%	-82.4%
COc1ccc(CCNC(=O)c2ccc(Cl)c(S(=O)(=O)N3CCCC3)c2)cc1	-1.1	1.3%	16.4µM*	-5.1%	-0.7%	-11.1%
Cc1cc2[nH]c(=O)c(=O)[nH]c2cc1S(=O)(=O)Nc1cccc(C(F)(F)F)c1	·	·	?	-0.7%	-0.9%	·
CCc1ccc(NC(=O)C(=S)NC2CCCCC2)cc1	0.3	20.3%	?	3.0%	2.0%	2µM*
CCN(CC)S(=O)(=O)c1ccc(Cl)c(C(=O)NC)c1	-0.2	-5.3%	11.4%	-2.8%	2.2%	-4.5%
CCC(C(=O)Nc1cccc(Cl)c1C)n1nc(C)c2sc3ccccc3c2c1=O (configuration not stated)	·	·	-10.9%	-20.7%	0.0%	·
O=C(C#Cc1ccccc1)c1ccco1	-4.2	-25.8%	20.6µM*	?	-1.9%	-104.1%
CCc1nnc(NC(=O)C23CC4CC(CC(C4)C2)C3)s1	-2.0	?	?	3.4%	0.2%	11.2µM*
COc1cc(/C=N/Nc2snc(SC)c2C#N)cc(OC)c1OC	0.5	-2.6%	4.61µM*	-26.1%	3.1%	-58.5%
Oc1oc(-c2ccco2)nc1C=Nc1ccccc1	-3.7	?	1.4%	-2.3%	12.6µM*	5.1%
COc1cc2ncnc(N(C)Cc3csc(C)n3)c2cc1-c1ccc2c(c1)OCO2	·	·	?	-0.5%	·	·
CN(C(=O)c1ccc(NC(=O)Cc2ccc([N+](=O)[O-])cc2)cc1)C1CCCC1	3.6	-3.9%	?	0.4%	0.7%	-16.0%
COc1ccc(CN(Cc2ccco2)c2cnc(S(C)(=O)=O)nc2C(=O)Nc2ccc(F)cc2)cc1	·	·	7.7%	10.7%	8.4%	·
CCCc1cc(N2CCN(c3ccccc3F)CC2)n2cnnc2n1	·	·	16.4µM*	-13.2%	-0.9%	·
COc1ccc(C2Nc3ccccc3C(=O)N2Cc2cccc(C(F)(F)F)c2)cc1COc1ccc(NC(C)=O)cc1 (configuration not stated)	·	·	?	-15.4%	·	·
COc1ccc(C2=Nn3c(nnc3-c3ccccc3O)SC2)c(OC)c1	·	·	5.8%	4.0%	·	·
COc1cc2c(cc1OC)-c1cc(Nc3ccc(N(C)C)cc3)nc(=O)n1CC2	1.8	-5.6%	?	-2.6%	9.7%	0.0%
CCN(C(=O)Cn1nc(Cc2cccnc2)c2ccccc2c1=O)c1cc(C)ccc1C	·	·	18.4µM*	17.7%	0.5%	·
Cc1ccc(N/C(C(Cl)=C(Cl)Cl)=C(/Cl)[N+](=O)[O-])c(C)c1	-0.9	11.7%	-11.2%	-1.9%	22.4µM*	-56.2%
CCN(CC)S(=O)(=O)c1cccc(-c2nnc(SCCCC(=O)c3ccc(F)cc3)o2)c1	-1.1	-2.1%	23.1µM*	-16.5%	0.6%	1.7%[1.84 µM]
CC(=O)Nc1ccc(NC(=O)CSc2nccn2Cc2ccccc2)cc1	-0.4	8.0%	?	-2.6%	-0.4%	1.1%
O=c1cc(-c2ccccc2Cl)oc2c([N+](=O)[O-])c(O)cc(O)c12	0.0	-2.7%	13µM*	?	-2.8%	18.9%
SMILES	IL-2 act	p53 reactivator	Nrf2 inh	A549 viability	Nrf2 activator	BRCA1 expr up
N#Cc1c(N)nc2c(c1N)CC(COc1ccccc1)O2 (configuration not stated)	-2.1	?	·	-2.7%	3.3%	11.2µM*
Cc1ccc2nsnc2c1NC(=S)NC(=O)c1ccco1	-2.3	-1.1%	3.8%	1.8%	6.31µM*	-51.4%
CCCCCCC#Cc1cncc(C(=O)NNC(=O)Nc2cc(Cl)cc(Cl)c2)c1	-2.1	11.8%	-22.2%	-2.7%	2.9%	-27.8%
O=C(NCc1ccncc1)c1cccc(S(=O)(=O)Nc2ccc(SC(F)F)cc2)c1	-3.2	3.6%	14.6µM*	-20.8%	-0.2%	-24.1%
CC1CCN(c2oc(-c3cccs3)nc2S(=O)(=O)c2ccc(Cl)cc2)CC1	·	·	-19.1%	-7.3%	6.3%	·
CC1CCc2nc(NC(=O)c3ccc(S(=O)(=O)N4CCCc5ccccc54)cc3)sc2C1 (configuration not stated)	-1.1	-9.5%	5.17µM*	-0.2%	-0.4%	-41.1%
CCc1cccc(CC)c1NC(=O)c1cc(S(=O)(=O)N2CCc3ccccc32)cn1C	·	·	23.1µM*	-19.4%	-1.2%	·
COc1cccc(C(=O)O/N=C/c2ccc(Sc3ccc(C)cc3)nc2)c1	-2.4	4.1%	·	-2.0%	0.2%	7.08µM*
Cc1ccc2oc(=O)c(/C=C(\O)c3ccccc3)nc2c1	-0.6	?	-8.7%	-8.0%	14.1µM*	7.08µM*
O=C(N/N=C/c1ccccc1)c1ccco1	0.3	17.0%	?	-2.8%	4.4%	?
CCOC(=O)Cn1cc(C=O)c2ccccc21	-0.9	-1.9%	1.7%	-7.7%	0.1%	-6.6%[1.84 µM]
COc1cccc(N2C(=O)c3ccccc3C2=O)c1	·	·	6.3%	8.2%	·	·
CC(=O)Oc1ccc(-c2cc3ccccc3oc2=O)cc1	0.2	·	16.7%	-2.0%	5.0%	12.6µM*
COc1ccc(-n2[nH]c3c(cnc4ccccc43)c2=O)cc1	0.1	·	·	·	3.3%	14.1µM*
COc1ccc(Cn2cccc(NC(=O)Nc3cccc(OC)c3)c2=O)cc1	-3.6	7.5%	5.17µM*	?	0.2%	18.4%
O=C(O)Cn1cc(/C=C/[N+](=O)[O-])c2ccccc21	1.0	-0.9%	-11.1%	-22.9%	3.0%	-17.8%
CCC(Sc1nnc(C)n2c1cc1occc12)C(=O)Nc1ccccc1OC (configuration not stated)	·	·	?	-1.6%	1.2%	·
COc1ccc(C(=O)Nc2nc3ccccc3s2)cc1	0.2	-14.2%	?	1.6%	-2.0%	-25.1%
